Laboratory results: PubChem BioAssay (Tox21)
Records with an inconclusive call do not appear. The source made the active and inactive calls. Unless noted, calls come from the whole dose curve; as a rule, active = well fitted curve in the direction sought with a large enough effect in the repeat runs; inconclusive = weak or mixed curves; inactive = no such curve, though single readings can be large; an effect the other way counts as inactive or inconclusive.

What was measured:
[1] = qHTS assay for small molecule agonists of the p53 signaling pathway (AID 651631; calls by dose curve; note: nearly all actives have a fitted effect of over 15% in size)
Outline: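 Readout was fluorescence from the LiveBLAzer FRET substrate, applied for 2 h at room temperature after 16 h compound exposure at 37 °C. Cells were the p53RE-bla HCT-116 line, with beta-lactamase driven by p53 response elements.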

[2] = qHTS assay for small molecules that induce genotoxicity in human embryonic kidney cells expressing luciferase-tagged ATAD5 (AID 651632); note: nearly all actives have a fitted effect of over 15% in size
Outline: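 Cells were seeded at 2,000 per well, dosed with compound, and incubated 16 hr at 37C in 5% CO2. Luciferase activity was then quantified after a 30 min room-temperature incubation with Amplite.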

[3] = qHTS assay for small molecule agonists of the p53 signaling pathway - cell viability (AID 651633; calls by dose curve; note: series mostly up to about 83 µM; nearly all actives have a fitted effect of over 30% in size)
Outline: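 Viability counter-read: CellTiter-Glo luminescence (30 min, room temperature) in the same p53RE-bla plates. These plates had been exposed to compounds for 16 h at 37 C.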

[4] = qHTS assay for small molecules that induce genotoxicity in human embryonic kidney cells expressing luciferase-tagged ATAD5 - cell viability (AID 651634; calls by dose curve; note: nearly all actives have a fitted effect of over 25% in size)
Outline: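 Cells (HEK293T, luciferase-tagged ATAD5) are seeded at 2,000 per well, dosed with compound or DMSO vehicle, and incubated 15.5 hr at 37C and 5% CO2. CellTiter-Fluor is added for 30 min before fluorescence is measured.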

[5] = qHTS assay for small molecule disruptors of the mitochondrial membrane potential - cell viability (AID 720634; calls by dose curve;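 note: human HepG2 liver cancer cells; series mostly up to about 83 µM; nearly all actives have a fitted effect of over 20% in size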)
Outline: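 Cytotoxicity was measured by ATP quantitation in HepG2 wells that had first been treated with compound for 1 hr and stained with m-MPI dye; CellTiter-Glo incubation was 30 min at room temperature.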

[6] = qHTS assay for small molecule disruptors of the mitochondrial membrane potential (AID 720635)
Outline: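 Mitochondrial membrane potential tracked with Mito-MPS dye, red aggregates (ex 540/em 590 nm) against green monomers (ex 490/em 535 nm). Compound treatment 1 hr at 37C, dye 30 min in HepG2.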

[7] = qHTS assay to test for compound auto fluorescence at 590 nm (red) in HepG2 cells (AID 720674)
Outline: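 We screened compounds on adherent HepG2 cells, incubating them for an hour at 37 C in 5% CO2 before reading emission at 590 nm under 540 nm excitation; values reflect equivalence to Rose Bengal sodium fluorescence.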

[8] = qHTS assay to test for compound auto fluorescence at 535 nm (green) in HepG2 cells (AID 720675)
[9] = qHTS assay to test for compound auto fluorescence at 460 nm (blue) in HEK293 cells (AID 720678)
Outline: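 After cell attachment (4-5 hr, 37C), compounds were pinned onto HEK293 monolayers in 10% dialyzed FBS medium. The blue channel (405/460 nm) was read following overnight culture. Equivalency was calculated against triamterene.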

[10] = qHTS assay to test for compound auto fluorescence at 590 nm (red) in HEK293 cells (AID 720679)
Outline: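 Plates of HEK293 cells (10% dialyzed FBS) are treated with 23 nL compound or DMSO vehicle after a 4-5 hr attachment period, incubated overnight at 37C, and read for red fluorescence at 540/590nm.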

[11] = qHTS assay to test for compound auto fluorescence at 535 nm (green) in HEK293 cells (AID 720680)
[12] = qHTS assay to test for compound auto fluorescence at 460 nm (blue) in HEK293 cell free culture (AID 720681)
Outline: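 Blue fluorescence (Ex 405/Em 460 nm, triamterene-equivalent) was read immediately after pin transfer of compound or DMSO into medium (DMEM, 10% FBS) without cells.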

[13] = qHTS assay to test for compound auto fluorescence at 590 nm (red) in HEK293 cell free culture (AID 720683)
Outline: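 Red-channel autofluorescence of compounds in culture medium (DMEM, 10% FBS), no cells, measured at 540/590 nm. Rose Bengal sodium is the reference fluorophore for equivalence.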

[14] = qHTS assay to test for compound auto fluorescence at 590 nm (red) in HepG2 cell free culture (AID 720684)
Outline: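 No cells present: MEM + 10% FBS only. Compound pinned in, red label read (540/590 nm). Activity = fluorescence equivalent to Rose Bengal sodium.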

[15] = qHTS assay to test for compound auto fluorescence at 460 nm (blue) in HepG2 cell free culture (AID 720685)
Outline: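 Cell-free plates of MEM plus 10% FBS received 23 nL compound or DMSO vehicle; blue-channel (405/460 nm) intensity scored against triamterene as reference fluorophore.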

[16] = qHTS assay to test for compound auto fluorescence at 460 nm (blue) in HepG2 cells (AID 720687)
Outline: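 Blue-channel autofluorescence (Ex/Em 405/460 nm, triamterene-equivalent) was measured after 1 hr compound exposure at 37 C, 5% CO2. Cells were HepG2, plated overnight at 37 C in MEM plus 10% FBS.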

[17] = molecular target: Glucocorticoid receptor (Homo sapiens) (UniProt P04150); assay: qHTS assay to identify small molecule agonists of the glucocorticoid receptor (GR) signaling pathway (AID 720691; active = well fitted activation curve with a large enough effect in the signal ratio in the repeat runs, not every such curve was filed as active; the % refers to the signal ratio)
Outline: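 Steps: seed GR-bla HeLa cells, incubate 4 h at 37 C/5% CO2; pin-transfer DMSO-dissolved compounds; incubate 18 h at 37 C; add LiveBLAzer B/G FRET substrate; after 2 h at room temperature, measure fluorescence.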

[18] = molecular target: Glucocorticoid receptor (Homo sapiens) (UniProt P04150); assay: qHTS assay to identify small molecule antagonists of the glucocorticoid receptor (GR) signaling pathway (AID 720692; active = well fitted inhibition curve with a large enough effect in the signal ratio in the repeat runs, not every such curve was filed as active; the % refers to the signal ratio)
Outline: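 Antagonism was scored as loss of dexamethasone-driven (5 nM final) reporter signal in HeLa cells bearing a glucocorticoid response element–beta-lactamase construct, after 18 h compound exposure at 37 C and 2 h FRET substrate loading.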

[19] = qHTS assay to test for compound auto fluorescence at 535 nm (green) in HEK293 cell free culture (AID 720682)
Outline: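 Compounds were pin-transferred into cell-free DMEM with 10% FBS, and green fluorescence was read at excitation 485 nm and emission 535 nm. Intensities were expressed as fluorescein-equivalent values.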

[20] = qHTS assay to test for compound auto fluorescence at 535 nm (green) in HepG2 cell free culture (AID 720686)
% is set by controls: 0 for no effect and ±100 for the full control effect.

Chain of Glucocorticoid receptor (Homo sapiens) (P04150 whole entry, looked up): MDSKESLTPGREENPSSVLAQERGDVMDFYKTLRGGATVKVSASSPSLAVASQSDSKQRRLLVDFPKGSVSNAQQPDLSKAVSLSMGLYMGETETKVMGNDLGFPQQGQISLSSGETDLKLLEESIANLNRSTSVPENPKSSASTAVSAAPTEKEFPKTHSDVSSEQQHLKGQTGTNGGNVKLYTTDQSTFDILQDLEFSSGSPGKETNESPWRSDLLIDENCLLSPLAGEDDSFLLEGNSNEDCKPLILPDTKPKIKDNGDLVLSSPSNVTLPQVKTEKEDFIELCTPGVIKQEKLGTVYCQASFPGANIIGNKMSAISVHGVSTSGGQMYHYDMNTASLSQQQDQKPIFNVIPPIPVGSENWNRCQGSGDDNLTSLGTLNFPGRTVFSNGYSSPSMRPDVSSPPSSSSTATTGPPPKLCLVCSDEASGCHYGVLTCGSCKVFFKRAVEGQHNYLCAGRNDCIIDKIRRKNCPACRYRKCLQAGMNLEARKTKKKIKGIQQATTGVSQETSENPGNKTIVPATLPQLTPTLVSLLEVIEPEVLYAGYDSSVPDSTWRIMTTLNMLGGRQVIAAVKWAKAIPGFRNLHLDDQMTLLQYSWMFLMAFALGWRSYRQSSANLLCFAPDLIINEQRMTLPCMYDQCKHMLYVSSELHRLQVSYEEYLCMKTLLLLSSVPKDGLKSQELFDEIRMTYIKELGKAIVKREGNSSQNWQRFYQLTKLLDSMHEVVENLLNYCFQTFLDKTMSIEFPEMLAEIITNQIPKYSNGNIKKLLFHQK

Cc1ccccc1C(N)=O
inactive: outcome [1] | outcome [2] | outcome [3] | Potency [4] | outcome [5] | Potency [6] | outcome [7] | outcome [8] | outcome [9] | outcome [10] | outcome [11] | outcome [12] | outcome [13] | outcome [14] | outcome [15] | outcome [16] | Potency [17] | outcome [18]

CSc1cnccn1
inactive: outcome [1] | outcome [2] | outcome [3] | Potency [4] | outcome [5] | Potency [6] | outcome [7] | outcome [8] | outcome [9] | outcome [10] | outcome [11] | outcome [12] | outcome [19] | outcome [14] | outcome [15] | outcome [20] | outcome [16]

Cc1cccc(Cl)c1
inactive: outcome [1] | outcome [2] | outcome [3] | Potency [4] | outcome [5] | Potency [6] | outcome [7] | outcome [9] | outcome [10] | outcome [11] | outcome [12] | outcome [19] | outcome [13] | outcome [14] | outcome [15] | outcome [20] | outcome [16]

CC(=O)O[C@@H]1CC2CCC1(C)C2(C)C (stereo partly specified)
inactive: outcome [1] | outcome [2] | outcome [3] | Potency [4] | outcome [5] | Potency [6] | outcome [7] | outcome [8] | outcome [9] | outcome [10] | outcome [11] | outcome [19] | outcome [14] | outcome [16] | Potency [17] | outcome [18]

Cc1ncc([N+](=O)[O-])n1CC(C)O (stereo unspecified)
inactive: outcome [1] | outcome [2] | outcome [3] | Potency [4] | outcome [5] | Potency [6] | outcome [7] | outcome [8] | outcome [9] | outcome [10] | outcome [11] | outcome [12] | outcome [19] | outcome [13] | outcome [14] | outcome [15] | outcome [20] | outcome [16] | Potency [17] | outcome [18]

OC[C@H]1O[C@@H](O[C@@H]2[C@@H](CO)O[C@](O)(CO)[C@H]2O)[C@H](O)[C@@H](O)[C@H]1O
inactive: outcome [1] | outcome [2] | outcome [3] | Potency [4] | outcome [5] | Potency [6] | outcome [8] | outcome [9] | outcome [10] | outcome [11] | outcome [12] | outcome [19] | outcome [13] | outcome [14] | outcome [15] | outcome [20] | outcome [16] | Potency [17] | outcome [18]

Cc1cc(C)c(C(=O)O)c(C)c1
inactive: outcome [1] | outcome [2] | outcome [3] | Potency [4] | outcome [5] | Potency [6] | outcome [9] | outcome [10] | outcome [11] | outcome [12] | outcome [19] | outcome [13] | outcome [14] | outcome [15] | outcome [20] | outcome [16] | Potency [17]

CCCC(CC)c1ccccc1 (stereo unspecified)
inactive: outcome [1] | outcome [2] | outcome [3] | Potency [4] | outcome [5] | outcome [7] | outcome [8] | outcome [9] | outcome [10] | outcome [11] | outcome [12] | outcome [14] | outcome [15] | outcome [20] | outcome [16] | Potency [17] | outcome [18]

O=C(CN1CCNCC1)NC1CCCCC1
inactive: outcome [1] | outcome [2] | outcome [3] | Potency [4] | outcome [5] | Potency [6] | outcome [7] | outcome [9] | outcome [10] | outcome [11] | outcome [12] | outcome [19] | outcome [13] | outcome [14] | outcome [20] | outcome [16] | Potency [17]

C=CC(=O)CCCCC
inactive: outcome [1] | outcome [2] | outcome [3] | Potency [4] | outcome [5] | outcome [7] | outcome [8] | outcome [9] | outcome [10] | outcome [11] | outcome [12] | outcome [19] | outcome [13] | outcome [14] | outcome [15] | outcome [16]

O=C(O)CONC(=O)c1ccccc1
inactive: outcome [1] | outcome [2] | outcome [3] | Potency [4] | outcome [5] | outcome [7] | outcome [8] | outcome [9] | outcome [10] | outcome [11] | outcome [12] | outcome [19] | outcome [13] | outcome [14] | outcome [15] | outcome [20] | outcome [16]

CCCCCCCCCCCCCCCCCCOCCO
inactive: outcome [1] | outcome [2] | outcome [3] | Potency [4] | outcome [5] | Potency [6] | fluorescence, % of fluorescein control [8] 0.0331% [at 18.6 µM] | fluorescence, % of triamterene [9] -0.176% [at 18.6 µM] | fluorescence, % of fluorescent control [10] -0.175% [at 18.6 µM] | fluorescence, % of fluorescein [11] -0.0578% [at 18.6 µM] | fluorescence, % of fluorescent control [12] -0.0158% [at 18.6 µM] | activity change [19] -0.0191% [at 18.6 µM] | fluorescence, % of Rose Bengal [14] -0.0112% [at 18.6 µM] | fluorescence, % of fluorescent control [15] 0.0125% [at 18.6 µM] | fluorescence, % of fluorescein control [20] -0.0027% [at 18.6 µM] | fluorescence, % of fluorescent control [16] 0.0321% [at 18.6 µM] | Potency [17]

COC(C)(OC)OC
inactive: outcome [1] | outcome [2] | outcome [3] | Potency [4] | outcome [5] | outcome [7] | outcome [8] | outcome [9] | outcome [10] | outcome [11] | outcome [12] | outcome [19] | outcome [13] | outcome [14] | outcome [15] | outcome [20] | outcome [16] | Potency [17] | outcome [18]

CCCCCCCCCOC(=O)c1ccccc1C(=O)OCCCCCCCCC
inactive: outcome [1] | outcome [2] | outcome [3] | Potency [4] | outcome [5] | Potency [6] | outcome [7] | outcome [9] | outcome [10] | outcome [11] | outcome [12] | outcome [19] | outcome [14] | outcome [15] | outcome [20] | outcome [16] | Potency [17]

CCc1occc(=O)c1O
inactive: outcome [1] | outcome [2] | outcome [3] | Potency [4] | outcome [5] | outcome [7] | outcome [9] | outcome [10] | outcome [11] | outcome [12] | outcome [19] | outcome [13] | outcome [14] | outcome [15] | outcome [20] | outcome [16] | Potency [17]
